# Screening data as filed in PubChem.
# This is a sample that favours compounds with a hit; in the whole collection about 1.6% have one here.
# GFP derepression: epigenetic modulators derepressing GFP locus in mouse cells; mouse C127i GFP locus derepression, cytometry, 30 h; Potency, µM (series often up to 46.1 µM), for the others: at the highest dose GFP derepression (activation); 0.09% of 68,000 active; AID 597; also: % of control where 0% means no effect
#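 Murine C127i mammary cells carrying a silenced, stably integrated CMV-driven GFP reporter were treated with compound for 30 hours at 37 C. After PBS washes, GFP-positive cells were counted by laser-scanning microplate cytometry.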
# Ub-GFP proteasome: proteasome inhibitors stabilizing ubiquitin-GFP reporter; Ubiquitin-GFP reporter cells, proteasome inhibition, GFP fluorescence; response scale: untreated = 0%, 10 µM MG-132 = 100%; Potency, µM (doses to about 45.9 µM), for inactives: at the top dose activation (GFP accumulation), usual class: activators; 67,000 tested, under 10 active; AID 526; active = well fitted activation curve with a large enough effect, not every such curve was filed as active; inconclusive = small, poorly fitted or top-dose-only effect, or another doubt; inactive = no such curve, though single readings can be large or run the other way; also: potency is read from the fitted curve at half-maximal effect
#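 U2OS Ub(G76V)-GFP reporter; O/N plating, 0.5% FBS; cpd 46 uM–2.9 nM, 4 h, 37 °C; GFP+ cell count, 488/515 nm; norm. to basal vs 10 uM MG-132; CRC fit.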
# p53ts 39C tox: cytotoxicity in p53ts cells at nonpermissive temperature; 1.5% of 130,000 active; H1299-p53A138V viability at 39C, ATP luminescence, 24 h; Potency, µM (series often up to 46.1 µM), for inactives: at the top dose activity change, negative = cell killing, most hits filed as cytotoxic; also: potency is read from the fitted curve at half-maximal effect; % is scaled to controls: 0 for no effect and ±100 for the full control effect; nearly all actives have a fitted effect of over 55% in size
# HBB splicing: hemoglobin beta splicing modulation; Potency, µM (series often up to 46.1 µM), without a hit: top-dose activation, actives largely listed as activators; AID 925; 0.06% of 65,000 active; HBB splicing reporter cell assay, activation; EGFP reporter with mutant IVS2-654 intron; response scale: normalised to 500 nM splice-correcting PNA; also: potency is read from the fitted curve at half-maximal effect; 0% is about no effect
#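 HeLa cells stably expressing EGFP interrupted by mutant beta-globin intron 2 (IVS2-654), 500/well in 2% FCS. Treated with compound for 2 days at 37C. Splicing correction scored as total well GFP intensity (488 nm excitation, 500-520 nm emission); 500 nM antisense PNA served as control.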
# Peg3 imprint: induces erasure of genomic imprints in mouse ES cells; Potency, µM (highest dose often 60.7 µM), for inactives: at the top dose activity change, positive = activation, most hits filed as activators; 0.02% of 110,000 active; mouse ES Peg3-LacZ reporter, beta-gal luminescence, 40 h; AID 1948; also: potency is read from the fitted curve at half-maximal effect
#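 Each well holds 300 Peg3LacZ-Neo (maternal) female ES cells incubated 40 h at 37C, 5% CO2. LacZ is measured by BetaGlo luminescence, with AC50 and maximum efficacy derived from dose-response curves.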
# p53ts 32C kill: p53ts cell cytotoxicity, permissive temperature; H1299-p53A138V at 32C, ATP luminescence viability, 24 h; Potency, µM (highest dose often 46.1 µM), without a hit: at the highest dose activity change, negative = cytotoxicity, usual class: cytotoxic; 0.93% of 130,000 active;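 also: potency is read from the fitted curve at half-maximal effect; 0% = DMSO and -100% = full killing by reference compound; nearly all actives have a fitted effect of over 55% in size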
#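 H1299-p53 A138V cells (temperature-sensitive p53) exposed 24 h to up to 46 uM compound at 32C, where p53 is wild-type in conformation. Viability read as ATP luminescence and normalised to DMSO and 100 uM tamoxifen. AC50 fitted with the Hill equation.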
# Active calls of the source: *; ? = inconclusive; . = no result shown; [ ] = another dose, or the depositor's remark. Unless noted, calls follow the shape of the dose curve; as a rule, active = well fitted curve in the direction sought with a large enough effect; inconclusive = small, poorly fitted or top-dose-only effect, or another doubt; inactive = no such curve, though single readings can be large; an effect the other way counts as inactive or inconclusive.
SMILES,GFP derepression,Ub-GFP proteasome,p53ts 39C tox,HBB splicing,Peg3 imprint,p53ts 32C kill
COc1ccc(C(=O)Nc2nc(C)c(C(=O)N(C)C)s2)cc1OC,4.0%,2.4%,-20.0%,0.2%,-46.4%,12.6µM*
CC(=O)c1cccc(NC(=O)c2cnn3ccccc23)c1,.,-1.4%,?,-0.1%,-80.3%,?
Clc1cccc(N2CCN(c3ncnc4c3nc3n4CCCCC3)CC2)c1,.,.,12.6µM*,.,-22.4%[10.9 µM],?
CC(=O)c1cccc(NC(=O)c2nc3ccccc3n(C)c2=O)c1,.,.,1.58µM*,.,-44.9%[10.9 µM],2.24µM*
OCCNc1nc(Nc2ccccc2)nc(Nc2ccccc2)n1,1.9%,12.4%[9.17 µM],-10.5%,-4.4%[0.0738 µM],-2.8%,-6.0%
CN1CCN(c2ncc3nc(CCc4ccccc4)c(=O)n(CCc4ccccc4)c3n2)CC1,5.2%[9.22 µM],-0.9%,?,5.3%,-10.7%,?
CCC(C)NC(=O)Cn1c(=O)n(Cc2ccc(C(=O)NCc3ccc(C)cc3)cc2)c(=O)c2ccccc21 (stereo not given),.,.,20µM*,.,11.6%[10.9 µM],?
O=C(CSc1nc2nccnc2c(=O)n1CCc1c[nH]c2ccccc12)Nc1ccc(F)cc1,.,.,-9.2%,.,-12.9%[10.9 µM],2.3%
c1ccc(-n2ncc3c(NCCCN4CCOCC4)ncnc32)cc1,.,.,-11.0%,.,.,-19.1%
